# Test results taken from PubChem BioAssay (NCI).
# “And” between values parts separate entries of the source, which are not always exact repeats. Equal entries are not always repeated. This is part of a sample that, as a whole, favours compounds with a hit. Of some 79,000 tested, about 15% had one in any assay. Unmarked numbers belong to inactive results. Cut-off read from the data, not from the text of the source: active = growth inhibition above about 70%; inactive = the rest.
# Assay: NCI Yeast Anticancer Drug Screen. Data for the bub3 strain (AID 167)
# Conditions: S. cerevisiae bub3 mutant strain, stronger effect = higher value; at 50.0 µM unless noted
# Method in brief: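 In this screen, a yeast mutant lacking normal mitotic checkpoint function is challenged with compound. Relative growth versus vehicle gives the inhibition value.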
row,Compound,growth inhibition
1,O=C1c2c(O)ccc(O)c2C(=O)c2c(NCCNCCO)ccc(NCCNCCO)c21,9.5% and -63.3%
2,CC(O)CNC1=CC(=O)C(=O)c2ccccc21 (centres undefined),20.4%
3,COCCOC(=O)OCCOC,-12.8%
4,COc1ccccc1CN1CCCN(Cc2ccccc2OC)C1c1ccc(N(C)C)cc1,14.3%
5,NC(=S)Cc1ccncc1,5.55%
6,CN(C)c1cccc2c(S(=O)(=O)NCCCNCCN)cccc12,-21.2%
7,CCCCCCCCCCCC,37.9%
8,CCSCCC#N,8.1%
9,CCCC1SCC(=O)N1c1nncs1 (centres undefined),-8%
10,O=C1C(Br)=C[C@H]2C3C=CC(Br)(C3=O)[C@@H]12 (some centres undefined),15.6%
11,CC1=CSC2=NCCCCN12,18.2%
12,Oc1ccccc1-c1cc(-c2ccccc2)nc(NCCCNc2nc(-c3ccccc3)cc(-c3ccccc3O)n2)n1,35%
13,Cc1ccc2nc(NC(=O)C(=O)C(C#N)c3nc4ccccc4s3)sc2c1 (centres undefined),18.5%
14,CNC(=O)N(CCCC(NC(C)=O)C(=O)NCc1ccccc1)Cc1ccccc1 (centres undefined),8.5%
15,COC(=O)CC(C)N(c1ccc(Cl)c(Cl)c1)S(=O)(=O)c1ccc(C)cc1 (centres undefined),-6.05%
16,CSC(N)=Nc1cccc2ccccc12,-34.2%
17,OC(c1ccc(OCc2ccccc2)cc1)c1ccccn1 (centres undefined),-5.7%
18,O=C1NC(=O)c2c(O)cccc21,13.4%
19,CN(C)c1ccc(/C=C/C(=O)N[C@@H]2C(=O)N3[C@@H]2SC(C)(C)[C@@H]3C(=O)O)cc1,-12.8%
